Here are results for 30 compounds from PubChem BioAssay (NCATS).

Results filed as inconclusive are left out. Calls of active or inactive are those of the source. Calls come from the whole dose curve; as a rule, active = well fitted activation curve with a large enough effect in the main read-out, with a control signal flat (not every such curve was filed as active); inconclusive = small, poorly fitted or top-dose-only effect, or effect the other way, or a change in a side signal; inactive = flat fitted curve, though single readings scatter.

3',5'-cyclic-AMP phosphodiesterase 4B (Homo sapiens), sequence (Q07343 whole entry, looked up): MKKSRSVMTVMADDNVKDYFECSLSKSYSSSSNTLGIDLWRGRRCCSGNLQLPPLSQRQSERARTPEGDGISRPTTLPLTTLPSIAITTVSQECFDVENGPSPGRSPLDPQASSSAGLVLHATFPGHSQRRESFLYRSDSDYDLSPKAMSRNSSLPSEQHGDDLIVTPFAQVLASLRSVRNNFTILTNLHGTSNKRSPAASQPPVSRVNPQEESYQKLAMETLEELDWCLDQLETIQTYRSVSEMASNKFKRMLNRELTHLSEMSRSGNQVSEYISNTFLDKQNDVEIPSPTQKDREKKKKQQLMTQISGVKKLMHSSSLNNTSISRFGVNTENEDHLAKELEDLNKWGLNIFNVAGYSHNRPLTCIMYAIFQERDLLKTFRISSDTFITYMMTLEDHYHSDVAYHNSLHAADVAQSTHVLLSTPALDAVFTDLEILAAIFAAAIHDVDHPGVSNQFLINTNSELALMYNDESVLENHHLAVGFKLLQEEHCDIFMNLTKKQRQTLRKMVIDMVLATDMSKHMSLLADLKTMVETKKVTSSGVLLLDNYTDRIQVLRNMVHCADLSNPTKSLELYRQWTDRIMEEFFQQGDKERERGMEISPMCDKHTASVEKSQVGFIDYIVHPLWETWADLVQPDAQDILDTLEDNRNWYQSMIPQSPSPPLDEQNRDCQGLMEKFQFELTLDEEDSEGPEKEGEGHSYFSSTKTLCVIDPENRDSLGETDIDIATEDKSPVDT

The target of the assay is 3',5'-cyclic-AMP phosphodiesterase 4B (Homo sapiens) (UniProt Q07343). The assay can be described thus: qHTS Assay for Inhibitors of PDE-IV (AID 607). The conditions noted are these: HEK293 ACTOne CNG channel cells, membrane potential fluorescence; series mostly up to 22.9 µM. The text has this:
NIH Chemical Genomics Center [NCGC]
NIH Molecular Libraries Screening Centers Network [MLSCN]
The cyclic nucleotide phosphodiesterases (PDEs) are proteins that catalyze hydrolysis of 3', 5'-cyclic nucleotides, such as cyclic adenosine monophosphate (cAMP) and cyclic guanosine monophosphate (cGMP), to their corresponding 5'-nucleotide monophosphates. These enzymes play an important role in controlling cellular concentrations of cyclic nucleotides and have a central role in a variety of intracellular signaling events. cAMP PDEs are emerging as a promising class of drug targets in asthma and cardiovascular disease therapeutic areas.
There are no commercially available cell-based screening assays for PDE inhibitors: currently biochemical assays are done using pure substrates (cAMP or cGMP) and purified recombinant PDE enzymes. As with other biochemical screens on intracellular targets, false positives and false negatives may result from issues involving cell membrane permeability, cellular metabolism, and the like.
Here we report the development of a cell-based screening assay for cAMP phosphodiesterase (PDE) inhibitors. The assay is based on the BD ACTOne# technology (BD Biosciences) which utilizes a modified cyclic nucleotide-gated channel (CNG) to monitor intracellular cAMP changes in live cells. The CNG channel is localized on the plasma membrane, and opens when the intracellular cAMP level increases, resulting in ion flux and cell membrane depolarization. The influx of cations through the CNG channel can be quantified using membrane potential (MP) dyes. We modified the BD ACTOne technology to allow the detection of PDE inhibitors, and performed an inhibitor screen for PDE-IV, which is expressed endogenously in HEK293 cells. We optimized this assay in homogeneous 1536-well plate assay format for high throughput screening.
NCGC Assay Protocol Summary:
The medium contained 10% FBS (Invitrogen), 2 mM L-glutamine, and 250 ug/ml G418 (Cellgro) and 1 ug/ml puromycin (Clontech). ACTOneTM parental cells (BD Biosciences) were maintained in the same medium without puromycin.
The activity of the CNG channel was measured by BD ACTOneTM membrane potential dye kit (BD Biosciences). Forskolin, a positive control for cAMP activation and RO 20-1724, a PDE inhibitor, were both purchased from Sigma and solublized in DMSO.
Sequence,Parameter,Value,Description
1,Reagent,3 uL,1000 cells/well 1536 TC treated Black plate
3,Compound,0.5 uL,Kalypsys dispense RO 20-1724 100 uM final [A]
4,Reagent,3 uL,BD membrane potential dye
6,Compound,23 nL,Final concentration was 0.7nM to 22.9uM
8,Detector,EX 535 / EM 590 [B],Envision
Footnotes: [A] The stock 2 mM RO 20-1724 PDE inhibitor was made in 10 % DMSO. Parental cell line received 10 uM forskolin + 100 uM RO. [B] Envsion settings: Bottom Excitation 535/20 nm top emission 590/20, gain of 150 and 5 flashes per well.
Keywords: PDE, PDE-IV, cytotoxicity, flourescence, MLSMR, MLSCN, NIH Roadmap, qHTS, NCGC
For orientation: In qHTS, concentration-response curves come from the screen itself.
For `CCCOc1ccc(C(=O)OCCN(CC)CC)cc1N`, the outcome was inactive.
The same measure for `CC1=CC(=O)c2ccccc2C1=O`: “inactive”; for `CCOC(=O)c1ccc(OC(=O)CCCCCN=C(N)N)cc1`: “inactive”.
The same measure for `N[C@@H](Cc1ccc(O)c(O)c1)C(=O)O`: “inactive”; for `Cc1noc(NS(=O)(=O)c2ccc(N)cc2)c1C`: “inactive”; for `COc1cc(NS(=O)(=O)c2ccc(N)cc2)nc(OC)n1`: “inactive”.
The same measure for `O=C(O)c1cccnc1`: “inactive”; for `Cc1nnc(NS(=O)(=O)c2ccc(N)cc2)s1`: “inactive”; for `Nc1ccc(S(=O)(=O)Nc2ccccn2)cc1`: “inactive”.
Take `NC(=O)c1cccc(N)c1`: the compound was called inactive.
The same measure for `Cc1cc(NS(=O)(=O)c2ccc(N)cc2)no1`: “inactive”.
Under `CCn1cc(C(=O)O)c(=O)c2cc(F)c(N3CCNCC3)cc21` stands “inactive”; under `COc1cc2ncnc(Nc3cccc(Cl)c3)c2cc1OC`, “inactive”; under `COC(=O)Nc1nc2ccc(C(=O)c3ccccc3)cc2[nH]1`, “inactive”.
Under `CCc1cc(C(N)=S)ccn1` stands “inactive”.
In the case of `NNC(=O)c1ccncc1`, the outcome was inactive.
As for `COc1cnc(NS(=O)(=O)c2ccc(N)cc2)nc1`, the compound was called inactive.
The same measure for `CC(C)(Sc1cc(C(C)(C)C)c(O)c(C(C)(C)C)c1)Sc1cc(C(C)(C)C)c(O)c(C(C)(C)C)c1`: “inactive”; for `Nc1[nH]c(=O)ncc1F`: “inactive”.
Under `NC(N)=NC(N)=NCCc1ccccc1` stands “inactive”; under `CCn1cc(C(=O)O)c(=O)c2cc(F)c(N3CCNCC3)nc21`, “inactive”; under `OCc1ccc(-c2nn(Cc3ccccc3)c3ccccc23)o1`, “inactive”.
The same measure for `COc1ccc2c(c1)c(CC(=O)OCC(=O)O)c(C)n2C(=O)c1ccc(Cl)cc1`: “inactive”; for `COc1ccc2cc3[n+](cc2c1OC)CCc1cc2c(cc1-3)OCO2`: “inactive”.
In the case of `COc1ncnc(NS(=O)(=O)c2ccc(N)cc2)c1OC`, the compound was classed as inactive.
Under `Cc1ncc([N+](=O)[O-])n1CCO` stands “inactive”; under `COC(=O)Nc1nc2ccc(Sc3ccccc3)cc2[nH]1`, “inactive”; under `CNNCc1ccc(C(=O)NC(C)C)cc1`, “inactive”.
The same measure for `N=C(N)c1ccc(OCCCCCOc2ccc(C(=N)N)cc2)cc1`: “inactive”; for `CC1=NN(c2ccccc2)C(=O)C1`: “inactive”.
